Screening results deposited in PubChem BioAssay by several laboratories.
ERp5 block: inhibitors of ERp5-driven insulin aggregation, primary screen, biochemical, turbidity, absorbance 650 nm, single point | 90 min | inhibition, % at 9.99 µM | 0.05% of 350,000 active;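 active = mean replicate inhibition above about 25%, with every replicate also reaching it, limit read from the data, passing the limit was not always enough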
PvdQ acylase: P. aeruginosa PvdQ acylase inhibitors, primary screen, biochemical, fluorescence, plate reader and imaging, single point; purified PvdQ acylase; inhibition, % at 10 µM; 0.063% of 340,000 active; in the data active = inhibition above about 30%, passing the limit was not always enough;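 also: 0% = vehicle neutral wells and 100% = reference inhibitor wells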
Efflux pump mplx: inhibitors of Candida efflux pumps in yeast, primary screen, S. cerevisiae, Nile Red, multiplex; AID 485275, 2010; S. cerevisiae Candida pump triplex; 0.44% of 330,000 active; inhibition, % at 10 µM;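 active = plate passing quality check with inhibition over a set limit, or well fluorescence over plate mean plus 4 SD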;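 also: Nile Red retained in pooled yeast measured as flow cytometry median fluorescence; 0% = buffer negative control and 100% = Enniatin B positive control; higher means more Nile Red kept so more efflux inhibition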
PDI turbidity: inhibitors of human PDI, primary screen, biochemical, turbidity, single point, plate reader. Protein disulfide-isomerase (Homo sapiens), P07237. PDI insulin aggregation turbidity, A650, 90 min. inhibition, % at 10 µM. 0.052% of 350,000 active. AID 588391, 2011;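 active = mean inhibition across replicates of 30% or more, whatever share of single replicates reach that level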
Rtt109 HAT inh: inhibitors of C. albicans Rtt109/Vps75 HAT, primary screen, biochemical, ThioGlo CoA-SH fluorescence, plate reader | Histone acetyltransferase RTT109 (Candida albicans (strain SC5314 / ATCC MYA-2876)), … | purified Rtt109/Vps75, 4 h | inhibition, % at 34.9 µM | 0.16% of 330,000 active | AID 540336, 2011;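 active = inhibition of at least 50% in every replicate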
Target sequence (Q5AAJ8 whole entry, looked up): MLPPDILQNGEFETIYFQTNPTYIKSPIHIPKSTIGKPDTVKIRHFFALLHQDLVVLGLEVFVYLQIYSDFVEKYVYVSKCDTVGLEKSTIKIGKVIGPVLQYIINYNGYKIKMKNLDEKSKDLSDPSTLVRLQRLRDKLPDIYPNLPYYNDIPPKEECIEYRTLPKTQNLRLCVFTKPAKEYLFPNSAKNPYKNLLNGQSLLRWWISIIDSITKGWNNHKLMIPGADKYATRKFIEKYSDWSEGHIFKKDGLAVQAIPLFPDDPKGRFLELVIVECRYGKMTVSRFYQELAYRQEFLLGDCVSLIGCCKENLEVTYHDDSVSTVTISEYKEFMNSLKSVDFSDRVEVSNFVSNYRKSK
Cmpd fluor yeast: counter-screen for efflux pump inhibitors: compound fluorescence; fluorescence ratio to DMSO, % at 10 µM; S. cerevisiae AD/pABC3, flow cytometry; 4% of 1,700 active; shares compounds with Efflux pump mplx;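 active = fluorescence ratio to DMSO above its plate's cutoff, the plate mean ratio plus 5 SD, cut at about 210% in these data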;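 also: unstained yeast with no Nile Red so the signal is compound autofluorescence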
CaMdr1 efflux inh: inhibitors of Candida albicans Mdr1 efflux, confirmation, flow cytometry, singleplex, Cherry Pick1 set. shares compounds with Efflux pump mplx. S. cerevisiae AD/CaMDR1, Nile Red efflux. inhibition, % at 10 µM. 1% of 1,700 active. AID 588518, 2011; in the data active = inhibition above about 26%;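 also: 0% = DMSO vehicle and 100% = reference inhibitor; higher means more Nile Red retained so more efflux inhibition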
CaCdr2 efflux inh: inhibitors of Candida albicans Cdr2 efflux pump, confirmation, S. cerevisiae AD/CaCDR2, flow cytometry, cherry pick 1, singleplex. shares compounds with Efflux pump mplx. Nile Red retention. Nile Red retention ratio vs DMSO, % at 10 µM. 4% of 1,700 active. AID 588520, 2011; in the data active = Nile Red retention ratio vs DMSO above about 190%;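 also: higher ratio means more blocking of Cdr2 efflux of the dye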
CaCdr1 efflux inh: inhibitors of Candida albicans Cdr1 efflux pump, confirmation, S. cerevisiae AD/CaCDR1, flow cytometry, cherry pick 1, singleplex; shares compounds with Efflux pump mplx; Nile Red efflux; inhibition, % at 10 µM; 1% of 1,700 active;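 active = inhibition above the screen-wide mean plus twice its standard deviation, cut at about 32% in these data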
Starred values were filed as active, the others as inactive. Hits are enriched below; roughly 0.54% of the tested compounds scored in any of these assays.

`COc1ccc(S(=O)(=O)N[C@@H]2CC[C@H](CC(=O)O)O[C@H]2CO)cc1` gave ERp5 block 1.
For C[C@@H]1CN([C@@H](C)CO)C(=O)c2cc(Br)cnc2O[C@@H]1CN(C)Cc1ccc(C(=O)O)cc1 the results were ERp5 block 15.
Screening CCOC(=O)c1oc2c(c1C)C(=O)CCC2 returned PvdQ acylase -4, Efflux pump mplx 6.7*, PDI turbidity -1, Rtt109 HAT inh -8, Cmpd fluor yeast 97, CaMdr1 efflux inh 0, CaCdr2 efflux inh 85 and CaCdr1 efflux inh 0.
Screening O=C(O)CCCN1C(=O)/C(=C/c2ccc(-c3nc4ccccc4s3)o2)SC1=S returned PvdQ acylase 12, Efflux pump mplx 1, PDI turbidity -4, Rtt109 HAT inh 27, Cmpd fluor yeast 220*, CaMdr1 efflux inh 0, CaCdr2 efflux inh active and CaCdr1 efflux inh 0.
CCOC(=O)c1c(NC(N)=O)sc(C)c1C was read as PvdQ acylase -10, Efflux pump mplx 0, PDI turbidity -4 and Rtt109 HAT inh -20.
O=C(NC(=S)Nc1ccc2[nH]c(=O)[nH]c2c1)c1cncc(Br)c1 was read as ERp5 block 0, PvdQ acylase 2, Efflux pump mplx 0.8*, PDI turbidity -7, Rtt109 HAT inh 4, Cmpd fluor yeast 103, CaMdr1 efflux inh 0, CaCdr2 efflux inh 101 and CaCdr1 efflux inh 0.
C[C@H](CO)N1C[C@H](C)[C@@H](CN(C)Cc2ccc(Cl)c(Cl)c2)OCCCC[C@H](C)Oc2ccc(NS(=O)(=O)c3ccc(Cl)cc3)cc2C1=O was read as ERp5 block -5.
For Cc1nc(C(=O)Nc2cc(Cl)ccc2Cl)nn1-c1cc(OC(C)C)c(Cl)cc1Cl the results were PvdQ acylase 3, Efflux pump mplx 0, PDI turbidity -2 and Rtt109 HAT inh -3.
Screening O=C1/C(=C/c2ccco2)CCc2ccccc21 returned ERp5 block 2, PvdQ acylase -8, Efflux pump mplx 0, PDI turbidity 0 and Rtt109 HAT inh 3.
Screening O=C(O)CC(NCc1ccco1)C(=O)OCCc1ccccc1 (stereo not given) returned PvdQ acylase 2, Efflux pump mplx 0, PDI turbidity -6 and Rtt109 HAT inh -9.
`COc1ccc2c3c(n(C)c2c1)[C@@H](CO)N(C(=O)c1ccncc1)CC31CCN(S(C)(=O)=O)CC1` gave ERp5 block 0.
O=C(COC(=O)c1ccccn1)c1ccc(Br)cc1 was read as PvdQ acylase -6, Efflux pump mplx 1.3*, PDI turbidity -2, Cmpd fluor yeast 100, CaMdr1 efflux inh 0, CaCdr2 efflux inh 91 and CaCdr1 efflux inh 0.
